The source of these data is PubChem BioAssay (NCI).

About 83,000 compounds went through this panel and 20% of them were active in at least one assay; those are over-represented in the sample as a whole.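 Growth was measured after 48 h exposure to one concentration of compound in 96-well plates. Values under 10 count as active.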 A number with no mark means an inactive call. Active and inactive are the calls of the source.

What all share (test): NCI-60 one-dose screen, 48 h (100 = growth as untreated, 0 = no growth, -100 = all killed)
One test has as its system DU-145 prostate. Conditions: 10 µM unless noted.
The test system of the next test is K-562 leukemia. Conditions: 10 µM unless noted.
Another test concerns MALME-3M melanoma. Conditions: 10 µM unless noted.
A further test relates to MDA-MB-231 breast. Conditions: 10 µM unless noted.
The next test deals with RXF 393 renal. Conditions: 10 µM unless noted.
A further test concerns SF-268 CNS. Conditions: 10 µM unless noted.
The next test deals with SF-295 CNS. Conditions: 10 µM unless noted.
For another test, the system named is SF-539 CNS. Conditions: 10 µM unless noted.
A further test has as its system UACC-257 melanoma. Conditions: 10 µM.
The subject of the next test is M14 melanoma. Conditions: 10 µM unless noted.

Turning to `COC[C@@]1(C)CC[C@]2(C)CC[C@]3(C)C(=CC[C@@H]4[C@@]5(C)CCCNC(C)(C)[C@@H]5CC[C@]43C)C2C1` (some centres undefined), the growth with DU-145 prostate is 73.6%; in the test with K-562 leukemia it was 6.79% (active); in the test with MALME-3M melanoma it was 56.7%; with MDA-MB-231 breast, 77.7%; in the test on RXF 393 renal it was 72.2%; in the test on SF-268 CNS, 77.1%. For the same compound, the growth in the test on SF-295 CNS was 3.52% (active); in the test on SF-539 CNS, 62.7%; in the test on UACC-257 melanoma, 60%; with M14 melanoma, 50.1%.
Take `O=C(Nc1ccc(F)cc1)c1cc(-c2ccc(F)cc2F)ccc1O`: the growth was 16% in the test with DU-145 prostate; 15.4% in the test with K-562 leukemia; -10.5% (active) in the test with MALME-3M melanoma; 17.6% with MDA-MB-231 breast; -21.1% (active) in the test with RXF 393 renal; 14.8% in the test on SF-268 CNS. For the same compound, the figures for the growth in the test on SF-295 CNS, with SF-539 CNS and in the test on UACC-257 melanoma were 25%, 15.6% and -20.7% (active), respectively.
On to `CC(=O)Nc1cccc(-n2cnc3cc(-c4ccc(O)cc4)ccc32)c1`, for which the growth in the test with DU-145 prostate is 27.9%; with K-562 leukemia, 8.67% (active); in the test on MALME-3M melanoma it was 73.7%; in the test on MDA-MB-231 breast it was 61.1%; in the test with RXF 393 renal it was -6.91% (active); with SF-268 CNS, 46.2%. Moreover, the growth with SF-295 CNS was 17.1%; with SF-539 CNS, -5.03% (active); with UACC-257 melanoma it was 79.6%; with M14 melanoma it was 53.2%.
On to `CC(c1ccccc1)N1C(=O)/C(=C/c2csc(C#N)n2)SC1=S` (centres undefined), for which the growth in the test with DU-145 prostate was 87.7%; in the test on K-562 leukemia, 40.8%; in the test on MALME-3M melanoma, 82.4%; in the test on MDA-MB-231 breast, 90.1%; in the test on RXF 393 renal, 90.1%; with SF-268 CNS it was 101%. Further, the growth in the test on SF-295 CNS was 103%; in the test on SF-539 CNS it was 93.4%; in the test with UACC-257 melanoma it was 81.7%; with M14 melanoma, 78.4%.
As to `COc1ccccc1/C=C/C=N/NC1=NC2C(S1)N(C)C(=O)N2c1ccccc1` (centres undefined), the growth with DU-145 prostate is 8.54% (active); in the test on K-562 leukemia, 14.3%; in the test with MALME-3M melanoma, 45.7%; in the test on MDA-MB-231 breast, 18.8%; in the test with RXF 393 renal, 1.56% (active); in the test on SF-268 CNS, 44.4%. The growth in the test with SF-295 CNS was 9.01% (active); with SF-539 CNS, -15.5% (active); in the test with UACC-257 melanoma it was 79.8%; with M14 melanoma it was -12.1% (active).
`Nc1nc(-c2cccc([N+](=O)[O-])c2)c(N=Nc2ccccc2[N+](=O)[O-])s1`: the growth in the test on DU-145 prostate was 37.4%; in the test on K-562 leukemia it was 50.8%; with MALME-3M melanoma, 53.9%; in the test on MDA-MB-231 breast, -54.1% (active); in the test with RXF 393 renal, -67.7% (active); with SF-268 CNS, 19.6%. For the same compound, the growth in the test on SF-295 CNS was 26.6%; with SF-539 CNS, -73.3% (active); in the test with UACC-257 melanoma, 103%; in the test on M14 melanoma, 50.7%.
As to `O=C(/C=C/c1cn(-c2ccccc2)nc1-c1ccc(Cl)cc1)c1cc2ccccc2oc1=O`, the growth in the test with DU-145 prostate was 63.7%; in the test with K-562 leukemia it was 58.4%; in the test on MALME-3M melanoma, 66%; in the test with MDA-MB-231 breast, 55%; in the test with RXF 393 renal it was 95.7%; in the test on SF-268 CNS, 90.8%. Besides, the growth in the test with SF-295 CNS is 48%; in the test on SF-539 CNS it was 68.4%; in the test with UACC-257 melanoma, 93.5%; with M14 melanoma it was 72.8%.
Consider `Oc1ccc(CSc2nnc(-c3ccc(Cl)cc3)o2)c2cccnc12`, for which the growth with DU-145 prostate was 31.8%; in the test with K-562 leukemia it was 16.2%; with MALME-3M melanoma, 36.8%; in the test on MDA-MB-231 breast, 52.1%; in the test on RXF 393 renal it was 52.2%; with SF-268 CNS it was 24.2%. The growth in the test with SF-295 CNS was 5.94% (active); in the test with SF-539 CNS, 17%; in the test with UACC-257 melanoma, 18.8%; in the test on M14 melanoma it was 9.55% (active).
With `O=C(Nc1cccc(Cl)c1)Nc1nc2ccc(-c3cccc4ccccc34)cc2s1`, the growth with DU-145 prostate was 42.7%; in the test with K-562 leukemia, 17.9%; in the test on MALME-3M melanoma, 42.8%; with MDA-MB-231 breast it was 75.2%; in the test with RXF 393 renal it was 84.4%; in the test with SF-268 CNS, 66.7%. Further, the growth was 63.4% with SF-295 CNS, 87% in the test on SF-539 CNS, 50.6% with UACC-257 melanoma and 68.7% in the test with M14 melanoma.
In the case of `Cc1ccc(/C=C/CC(=O)Nc2ccc(C(=O)Nc3ccc(F)cc3N)nc2)cn1`, the growth is 34.9% with DU-145 prostate; 20.4% in the test with K-562 leukemia; 23.9% in the test with MALME-3M melanoma; 54.7% in the test with MDA-MB-231 breast; 37.2% in the test on RXF 393 renal; 45.2% with SF-268 CNS. For the same compound, the growth with SF-295 CNS is 49.1%; with SF-539 CNS it was 40.8%; in the test with UACC-257 melanoma, 32.9%; in the test with M14 melanoma it was 35.5%.
As to `COc1ccc(CN2C(=O)/C(=C/c3nc(CO)cs3)SC2=S)cc1`, the growth in the test with DU-145 prostate is 96.5%; with K-562 leukemia it was 52.6%; in the test on MALME-3M melanoma, 93.2%; in the test with MDA-MB-231 breast, 79.5%; with RXF 393 renal, 95.3%; in the test with SF-268 CNS, 98.8%. Moreover, the growth with SF-295 CNS is 106%; in the test with SF-539 CNS, 70.1%; in the test on UACC-257 melanoma, 93.6%; in the test with M14 melanoma it was 86.4%.
On to `CCOP(=O)(OCC)OC[C@]12CCC(C)(C)C[C@H]1C1=CC[C@@H]3[C@@]4(C)C/C(=C\c5cccnc5)[C@H](OP(=O)(OCC)OCC)C(C)(C)[C@@H]4CC[C@@]3(C)[C@]1(C)CC2`, for which the growth in the test on DU-145 prostate was 30.7%; with K-562 leukemia, 9.94% (active); with MALME-3M melanoma it was 19.5%; in the test with MDA-MB-231 breast, 44.8%; with RXF 393 renal, 58%; with SF-268 CNS, 46.1%. Further, the growth in the test with SF-295 CNS was 26.7%; in the test on SF-539 CNS, 37%; in the test on UACC-257 melanoma, 23.7%; in the test on M14 melanoma it was 34.6%.
For `Cc1cc(C(=O)Nc2ccc(SC#N)cc2)c(C)o1`, the growth is 104% with DU-145 prostate; 93.3% with K-562 leukemia; 107% with MALME-3M melanoma; 92.4% in the test with MDA-MB-231 breast; 66.5% in the test on RXF 393 renal; 66.6% with SF-268 CNS. In addition, the growth in the test with SF-295 CNS was 92.4%; in the test with SF-539 CNS, 98.8%; with UACC-257 melanoma, 111%; in the test with M14 melanoma it was 101%.
